Several values for one entry are separate records, joined by “and”; a condition that tells them apart may be missing. Equal values may be shown once. About 50,000 (12%) of roughly 420,000 compounds were called active. Another 26% or so got no clear call; they are omitted. Calls come from the whole dose curve; as a rule, active = well fitted inhibition curve with a large enough effect; inconclusive = small, poorly fitted or top-dose-only effect; inactive = flat fitted curve, though single readings scatter. The entries come from a sample that favours actives as a whole. A call without a number means that no potency is given here.
Experiment: qHTS for Inhibitors of human tyrosyl-DNA phosphodiesterase 1 (TDP1): qHTS in cells in presence of CPT; note: nearly all actives have a fitted effect of over 55% in size
Settings: chicken DT40 Tdp1-/-;hTDP1 cells + 20 nM CPT, ATP luminescence, 48 h; series mostly up to 46.2 µM
Source text: Human tyrosyl-DNA phosphodiesterase 1 (TDP1) is a novel repair gene, and we propose to use it as a new target for anticancer drug development. TDP1 is not an essential protein, but under treatment with topoisomerase I poison (camptothecin: CPT), TDP1 works as a critical factor for cell survival. To directly identify novel TDP1 inhibitors active in a cellular environment, we have knocked-out the Tdp1 gene in chicken DT40 cells (Tdp1-/-) and generated a complemented counterpart cells that contains a stable transfection of the human TDP1 gene (Tdp1-/-;hTDP1 cells). For the primary screen, Tdp1-/-;hTDP1 cells will be exposed to small molecules in the presence or absence of CPT, and their growth kinetics will be evaluated after 48 hours by measuring ATP activity. […] The hit compounds will then be evaluated in the presence or absence of CPT using Tdp1-/- cells. […] In tertiary assays, biochemical gel-based assays will be used to assess whether the hit compounds specifically target TDP1. To this end, we have screened this cell line against the MLSMR in two primary screens. In one screen we add CPT and in the other we screen in the absence of CPT; this AID represents the screen where CPT was present. NIH Chemical Genomics Center [NCGC] NIH Molecular Libraries Probe Centers Network [MLPCN] MLPCN Grant: MH095538 Assay Submitter (PI): Yves Pommier, NCI
DT40-hTDP1 cells with 20 nM Camptothecin (add 20 microL of 1 mM CPT stock in 1 L of cell culture medium) were dispensed at 400 cells/5microL/well in tissue culture treated 1536-well white wall/solid bottom assay plates (Greiner Bio-One North America, NC, U.S.A.) using a Multidrop Combi 8 channel dispenser (Thermo Fisher, Waltham, MA, USA). 23 nL compounds and controls were transferred using the pin tool (Kalypsys, San Diego, CA, USA) to the assay plates. The assay plates were then incubated at 37 masculineC for a minimum 48 hr. Three microL of Cell Titer Glo solution was added to the plates and incubated at RT in dark for 30 min. Luminescence was read using ViewLux (Perkin Elmer) with 1 sec exposure slow speed, high gain and 2x binning.
Potency is the fitted concentration of half-maximal effect.

| SMILES | Potency | activity change, negative = growth inhibition |
| --- | --- | --- |
| Fc1ccc(N2CCN(Cc3ccc4c(c3)OCO4)CC2)cc1 | inactive |  |
| COc1ccc(NC(=O)c2cn(CCC#N)nc2-c2ccc([N+](=O)[O-])cc2)cc1 | inactive |  |
| OC[C@@H]1CN(Cc2ccncc2)C[C@H](n2cnc3c(N4CCN(c5ccccc5)CC4)ncnc32)O1 | 2.06 µM (active) |  |
| COC(=O)C1=C(c2c(C)noc2C)C[C@@H]2CC[C@H]1N2C(=O)NCc1ccc2c(c1)OCO2 | inactive |  |
| COC(=O)C1=C(c2cc3ccccc3s2)C[C@@H]2CC[C@H]1N2C(=O)NCCO | inactive |  |
| Cc1cc(-c2ccc(N)c(C)c2)ccc1N | inactive |  |
| CC1=CC(=Cc2sc3ccccc3[n+]2C)C=C(C)O1 | 0.164 µM (active) |  |
| CCOC(=O)CC1=C(C(=O)OCC)C2(C(=O)N1)C(C(=O)OC)=C(N)Oc1ccccc12 (centres undefined) | inactive |  |
| CCCCC/C=C\C/C=C\C/C=C\CCCCCCC(=O)NCCO |  | 0.621% [at 4.12 µM] (inactive) |
| ClCCN(CCCl)c1ccc(C=Nc2ccc(/C=C/c3ccnc4ccccc34)cc2)cc1 | 10 µM (active) |  |
| CC1(C)C(c2ccccc2)=NC(c2cccnc2)=[N+]1[O-] | inactive |  |
| N#Cc1c(Cl)c(Cl)c(Cl)c(C#N)c1Cl | 178 nM (active) and 651 nM (active) |  |
| CC(C)N(CC#CCC1(O)c2ccccc2-c2ccccc21)C(C)C | inactive |  |
| CNCC[C@H](Oc1ccc(C(F)(F)F)cc1)c1ccccc1 | 7.5 µM (active) |  |
| CCOP(=O)(OCC)C(O)c1ccc(OC)cc1OC (centres undefined) | inactive |  |
| Cc1ccc(NC(=O)CN(C)CC(=O)Nc2cccc(F)c2)cc1[N+](=O)[O-] | 1.84 µM (active) |  |
| COC(=O)[C@@]12C[C@@H](CC(=O)NCc3cccc(C(F)(F)F)c3)C(=O)N(Cc3ccco3)C1=CCC(C)(C)C2 | 20.6 µM (active) |  |
| Cc1ccc(P(=S)(c2ccc(C)o2)N2CCOCC2)o1 | inactive |  |
| C[C@@H]1CC[C@@]2(OC1)O[C@H]1C[C@H]3[C@@H]4CC=C5C[C@@H](O)[C@H](O)C[C@]5(C)C4CC[C@]3(C)[C@H]1[C@@H]2C (some centres undefined) | 20.6 µM (active) |  |
| CCCCC(=O)N/N=C/c1c(O)n(CC)c(=S)n(CC)c1=O | 18.4 µM (active) |  |
| CC(C)=C[C@@H]1[C@@H](C(=O)OCc2coc(Cc3ccccc3)c2)C1(C)C | inactive |  |
| COCCNC(=O)CN1C2CCC1CC(O)(c1cccnc1)C2 (centres undefined) | inactive |  |
| CC1=CC(=O)C2=C(C)C[C@H](O)[C@H]3[C@H](C)C(=O)O[C@@H]3C12 (some centres undefined) | inactive |  |
| CC(=NC1CCN(Cc2ccccc2)CC1)c1c(O)n(C)c(=O)n(C)c1=O | inactive |  |
| COc1ccc(NC(=O)N2Cc3ccccc3-n3nncc3C2)cc1 | inactive |  |

| SMILES | Potency | activity change, negative = growth inhibition |
| --- | --- | --- |
| CN(C(=O)CSc1nc2ccc(NC(=O)COc3ccccc3)cc2s1)c1ccccc1 | 25.9 µM (active) |  |
| CCOc1ccc(C2SCC(=O)Nc3c2c(C)nn3C2CCOC(C)(C)C2)cc1 (centres undefined) | inactive |  |
| c1ccc(CC2CCCCN2)cc1 (centres undefined) | inactive |  |
| Cc1ccsc1C(=O)C1CCCN(Cc2ccc(O)cc2)C1 (centres undefined) | inactive |  |
| CC1CNCCN1c1ccc(Cl)cc1 (centres undefined) | inactive |  |
| CN(C)S(=O)(=O)c1cc(C(=O)N2CCC(C(=O)O)(c3ccccc3)CC2)ccc1Cl | inactive |  |
| Fc1cccc(F)c1CN1CCN(Cc2c(F)cccc2F)CC1 | inactive |  |
| C=CCn1c(O)c(/C=N/N2CCOCC2)c(=O)[nH]c1=S | inactive |  |
| CC(C)c1ccc(OCC(=O)N2CCCN(C)CC2)cc1 | inactive |  |
| c1csc(CN2CC3(CCNCC3)C2)n1 | inactive |  |
| CCOC(=O)c1cccc(C2=C(CNC(=O)c3ccncc3)[C@H]3CC[C@@H](C2)N3Cc2ccccc2)c1 | inactive |  |
| COc1ccc(CCn2c(O)c(C=NCCCn3ccnc3)c(=O)[nH]c2=O)cc1OC | inactive |  |
| O=c1[nH]c(O)c(C=Nc2cc(F)cc(F)c2)c(=O)[nH]1 | inactive |  |
| COc1ccc(CNC(=O)c2cc3c(-c4ccccc4F)nn(C)c3s2)c(OC)c1 | 4.11 µM (active) |  |
| CCC1(c2ccccc2)C(=O)NC(=O)N(C)C1=O (centres undefined) | inactive |  |
| CC1N=C(N)OC1c1ccccc1 (centres undefined) | inactive |  |
| COC(=O)C1=C(c2cc3ccccc3o2)C[C@@H]2CC[C@H]1N2C(=O)NC1CCCCC1 | 18.4 µM (active) |  |
| COc1ccccc1C(=O)N[C@@H]1c2ccccc2C2(CCN(Cc3nc(C(C)C)cs3)CC2)[C@H]1O | 2.06 µM (active) |  |
| CC1=C2C(=O)C3C(CC=C4CC(OC5OC(O)C(O)C(O)C5CO)CCC43C)C2CCC12OC1CC(C)CNC1C2C (centres undefined) | inactive |  |
| CN1CCN(Cc2ccc(OC(F)(F)F)cc2)CC1 | inactive |  |
| C=C(C)C1(CCCC)C(=O)NC(=S)NC1=O | inactive |  |
| COC1=C[C@]23CCCN2CCc2cc4c(cc2[C@@H]3[C@@H]1O)OCO4 |  | -3.38% [at 9.04 µM] (inactive) |
| Cc1cccc(Cn2cccc(C(=O)Nc3ccc4c(c3)OCCO4)c2=O)c1 | 9.2 µM (active) |  |
| O=C(Cc1ccc(Cl)cc1)NCCN1CCN(C(=O)Cc2ccc(Cl)cc2)CC1 | inactive |  |
